± gives the standard deviation of the averaged measurements.
The molecules below were run on HT-1080 (assay: relative cell viability with RSL3 co-treatment (fraction of control); higher = stronger protection from RSL3-induced ferroptosis (higher viability)). Conditions: 10 µM.
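Further: viability read as CCK-8 absorbance at 450 nm in cells co-exposed to the GPX4 inhibitor RSL3, relative to a 0.01% DMSO vehicle control.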

Compound	relative cell viability
COc1ccc(COc2cc3oc(=O)c4cc(C(C)O)ccc4c3cc2OC)cc1 (stereo not given) [Palomid 529 (P529)]	0.537 ± 0.2
O=C(NC[C@H](O)CO)c1ccncc1Nc1ccc(I)cc1F	0.803 ± 0.076
CO[C@H]1C[C@@H]2CC[C@@H](C)[C@@](O)(O2)C(=O)C(=O)N2CCCC[C@H]2C(=O)O[C@H]([C@H](C)C[C@@H]2CC[C@@H](OP(C)(C)=O)[C@H](OC)C2)CC(=O)[C@H](C)/C=C(\C)[C@@H](O)[C@@H](OC)C(=O)[C@H](C)C[C@H](C)/C=C/C=C/C=C/1C [Ridaforolimus (Deforolimus, MK-8669)]	0.847 ± 0.14
CN1CCN(Cc2ccc(-c3cnc4[nH]cc(-c5ccc6[nH]ccc6c5)c4c3)cc2)CC1	0.497 ± 0.04
Cc1cc(Nc2nc(N[C@@H](C)c3ncc(F)cn3)ncc2Cl)[nH]n1	0.597 ± 0.12
Oc1c2ccccc2c2c3c(cccc13)N=N2	0.71 ± 0.036
Cc1ccc(Nc2nccc(N(C)c3ccc4c(C)n(C)nc4c3)n2)cc1S(N)(=O)=O	0.597 ± 0.15
COc1ncc(-c2cc(-c3ncc(CN4C[C@@H](C)O[C@@H](C)C4)o3)c3cn[nH]c3c2)cc1NS(C)(=O)=O	0.563 ± 0.051
Cn1cc(-c2ccc3nnc(C(F)(F)c4ccc5ncccc5c4)n3n2)cn1	0.743 ± 0.04
CO[C@H]1C[C@@H]2CC[C@@H](C)[C@@](O)(O2)C(=O)C(=O)N2CCCC[C@H]2C(=O)O[C@H]([C@H](C)C[C@@H]2CC[C@@H](O)[C@H](OC)C2)CC(=O)[C@H](C)/C=C(\C)[C@@H](O)[C@@H](OC)C(=O)[C@H](C)C[C@H](C)/C=C/C=C/C=C/1C [Rapamycin (Sirolimus)]	0.387 ± 0.085
